Assay results from PubChem BioAssay.
Results filed as inconclusive are left out. Calls of active or inactive are those of the source. Unless noted, no stated cut-off is given here; in the data, active means inhibition above about 80%; inactive means the rest.

Assays:
[1] = molecular target: ATP-dependent translocase ABCB1 (Homo sapiens) (UniProt P08183); experiment: P-glycoprotein substrate transport blockade – cell-based (AID 377; in the data active means fluorescence slope change above about 50%); conditions: MDR1-expressing cells, fluorescent substrate accumulation slope; stronger effect = higher value; concentration not given here
ATP-dependent translocase ABCB1 (Homo sapiens), sequence (P08183 whole entry, looked up, the tested form may be a part): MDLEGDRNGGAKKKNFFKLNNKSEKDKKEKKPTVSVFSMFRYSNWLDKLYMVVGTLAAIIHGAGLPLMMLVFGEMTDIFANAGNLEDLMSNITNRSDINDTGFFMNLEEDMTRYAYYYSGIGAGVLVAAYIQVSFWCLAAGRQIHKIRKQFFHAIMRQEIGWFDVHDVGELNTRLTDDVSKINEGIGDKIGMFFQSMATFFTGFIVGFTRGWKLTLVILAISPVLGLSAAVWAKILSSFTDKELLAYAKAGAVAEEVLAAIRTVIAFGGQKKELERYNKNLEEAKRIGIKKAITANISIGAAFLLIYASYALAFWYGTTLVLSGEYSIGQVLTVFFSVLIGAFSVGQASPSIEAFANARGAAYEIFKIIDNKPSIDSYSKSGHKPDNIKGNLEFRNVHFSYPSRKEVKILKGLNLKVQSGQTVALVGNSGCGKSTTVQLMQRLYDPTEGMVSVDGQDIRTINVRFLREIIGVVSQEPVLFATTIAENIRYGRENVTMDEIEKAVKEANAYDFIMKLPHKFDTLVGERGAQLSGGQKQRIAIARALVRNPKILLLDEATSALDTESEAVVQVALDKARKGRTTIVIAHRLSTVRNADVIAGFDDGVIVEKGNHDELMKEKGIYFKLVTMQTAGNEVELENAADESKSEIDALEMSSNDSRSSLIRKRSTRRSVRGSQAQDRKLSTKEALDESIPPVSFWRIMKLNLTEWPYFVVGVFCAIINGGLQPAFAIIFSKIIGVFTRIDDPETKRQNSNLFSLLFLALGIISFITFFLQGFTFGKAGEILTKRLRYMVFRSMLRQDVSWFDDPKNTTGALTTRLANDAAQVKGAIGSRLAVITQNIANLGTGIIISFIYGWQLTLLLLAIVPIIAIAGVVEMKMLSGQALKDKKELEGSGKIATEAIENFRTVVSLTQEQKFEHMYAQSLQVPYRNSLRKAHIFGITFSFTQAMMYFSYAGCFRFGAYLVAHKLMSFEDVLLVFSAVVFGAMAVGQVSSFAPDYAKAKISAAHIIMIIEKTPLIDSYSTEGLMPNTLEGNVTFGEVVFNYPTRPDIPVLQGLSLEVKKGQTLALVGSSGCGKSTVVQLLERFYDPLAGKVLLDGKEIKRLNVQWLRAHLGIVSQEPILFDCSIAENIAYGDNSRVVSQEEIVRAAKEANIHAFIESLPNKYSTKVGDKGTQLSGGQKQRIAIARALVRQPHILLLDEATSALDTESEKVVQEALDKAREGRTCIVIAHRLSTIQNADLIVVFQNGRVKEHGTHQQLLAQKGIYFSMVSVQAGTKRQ

[2] = molecular target: Mitogen-activated protein kinase 7 (Homo sapiens) (UniProt Q13164); experiment: Gal4-ERK5 driven luciferase induction – cell-based, HTS, primary screen (AID 1508626;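 active means luciferase signal above three times the same-plate solvent-only control wells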;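 further: luciferase driven by Gal4-ERK5 fusion binding five Gal4 sites before minimal TATA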); conditions: HeLa Gal4-ERK5 transactivation, 18 h, at 5 µM, stronger effect = higher value
Mitogen-activated protein kinase 7 (Homo sapiens), sequence (Q13164 whole entry, looked up, the tested form may be a part): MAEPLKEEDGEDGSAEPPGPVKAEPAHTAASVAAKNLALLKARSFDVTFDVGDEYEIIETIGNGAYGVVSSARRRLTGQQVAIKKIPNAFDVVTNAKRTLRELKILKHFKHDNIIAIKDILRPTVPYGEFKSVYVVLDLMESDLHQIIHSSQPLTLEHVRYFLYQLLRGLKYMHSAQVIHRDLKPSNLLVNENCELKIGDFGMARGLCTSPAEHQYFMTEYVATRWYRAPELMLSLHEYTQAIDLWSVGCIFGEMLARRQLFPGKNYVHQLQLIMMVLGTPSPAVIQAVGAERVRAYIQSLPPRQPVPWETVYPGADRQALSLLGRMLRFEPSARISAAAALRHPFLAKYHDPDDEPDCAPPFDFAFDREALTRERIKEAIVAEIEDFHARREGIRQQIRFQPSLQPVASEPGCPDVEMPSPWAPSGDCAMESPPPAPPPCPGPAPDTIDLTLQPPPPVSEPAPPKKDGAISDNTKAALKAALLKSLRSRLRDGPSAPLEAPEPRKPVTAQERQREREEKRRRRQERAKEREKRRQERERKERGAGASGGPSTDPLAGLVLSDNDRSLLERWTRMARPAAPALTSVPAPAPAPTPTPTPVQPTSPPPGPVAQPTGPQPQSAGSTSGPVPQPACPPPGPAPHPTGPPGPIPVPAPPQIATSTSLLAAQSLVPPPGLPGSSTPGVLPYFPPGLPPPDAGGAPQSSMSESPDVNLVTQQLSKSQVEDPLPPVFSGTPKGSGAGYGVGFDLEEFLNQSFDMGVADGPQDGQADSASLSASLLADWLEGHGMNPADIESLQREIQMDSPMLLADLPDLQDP

[3] = galactose survival enhancers in mitochondrial complex I cybrids – cell-based, galactose medium, ATP luminescence, primary screen (AID 1645843;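 active means z-score of at least 1.8 in each of two replicates, scored against plate mean and spread of sample wells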;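 further: positive z means more ATP and so rescue of galactose-driven cybrid death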); conditions: complex I mutant cybrid cells, 72 h, stronger effect = higher value
[4] = viability loss in pontine glioma line – cell-based, JHH-DIPG-1, MIPE4.0, CellTiter-Glo, qHTS, dose response (AID 1347062; cut-off not given, nearly all actives have AC50 up to about 27 µM); conditions: JHH-DIPG-1 viability, CellTiter-Glo ATP luminescence
[5] = viability loss in pontine glioma line – cell-based, SU-DIPG-IV, MIPE4.0, CellTiter-Glo, qHTS, dose response (AID 1347063; cut-off not given, nearly all actives have AC50 up to about 30 µM;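 further: compound exposure lasted 48 hours before the viability readout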); conditions: CellTiter-Glo ATP luminescence
[6] = viability loss in pontine glioma line – cell-based, SU-DIPG-XXV, MIPE5.0, CellTiter-Glo, qHTS, dose response (AID 1347065; cut-off not given, nearly all actives have AC50 up to about 26 µM;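 further: cells exposed to compound for 48 hours before ATP readout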); conditions: CellTiter-Glo ATP luminescence
[7] = growth inhibition of DIPG cells – cell-based, MIPE4.0 library, CellTiter-Glo luminescence, qHTS (AID 1347066; cut-off not given, nearly all actives have AC50 up to about 30 µM;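 further: cells exposed to compound for 48 hours before readout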); conditions: SU-DIPG-VI viability, CellTiter-Glo ATP luminescence
[8] = JHH-DIPG-1 glioma cell viability, MIPE5.0 library, CellTiter-Glo luminescence, qHTS (AID 1347067; cut-off not given, nearly all actives have AC50 up to about 26 µM;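 further: cells exposed to compound for 48 hours before readout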); conditions: JHH-DIPG-1 glioma viability, CellTiter-Glo ATP luminescence
[9] = growth inhibition of DIPG cells – cell-based, MIPE5.0 library, qHTS (AID 1347068; cut-off not given, nearly all actives have IC50 up to about 30 µM); conditions: SU-DIPG-XXV viability
[10] = growth inhibition, single agents and combos, LFS_MB_1R, cell-based, cisplatin or BGB combos, synergistic combos for chromothripsis tumors (AID 1671452); conditions: LFS_MB_1R medulloblastoma cells, stronger effect = higher value;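 further: cells exposed for 96 hours before readout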
[11] = growth inhibition, single agents and combos, CRL2098, cell-based, BGB or cisplatin IC20 combos, synergistic combos for chromothripsis tumors (AID 1671454); conditions: CRL2098 osteosarcoma cells, drug combinations, stronger effect = higher value;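 further: cells exposed for 96 h before readout; 0% = vehicle DMSO and 100% = killing by high DMSO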
[12] = growth inhibition, single agents and combos, HD-MB03, cell-based, BGB or cisplatin IC20 combos, synergistic combos for chromothripsis tumors (AID 1671455; in the data active means inhibition above about 83%;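 further: 0% = vehicle DMSO and 100% = high DMSO as cytotoxic control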); conditions: HD-MB03 medulloblastoma cells, stronger effect = higher value
[13] = growth inhibition, single agents and combos, UWB1.289, cell-based, BGB or cisplatin combos, synergistic combos for chromothripsis tumors (AID 1671456); conditions: UWB1.289 ovarian carcinoma cells, stronger effect = higher value;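 further: cells exposed to compound for four days; 0% = vehicle DMSO and 100% = killing by high DMSO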
[14] = growth inhibition, single agents and combos, LFS_MB_2R, cell-based, cisplatin combos, synergistic combos for chromothripsis tumors (AID 1671457); conditions: LFS_MB_2R medulloblastoma cells, stronger effect = higher value;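 further: cells exposed to compound for four days before readout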
[15] = UWB1.289_BRCA1 ovarian cancer growth, cell-based, BGB or cisplatin combinations (AID 1671459); conditions: UWB1.289 BRCA1 ovarian carcinoma, drug combinations, stronger effect = higher value
[16] = drug combination toxicity in non-malignant astrocytes – cell-based, BGB or cisplatin IC20 combos, cytotoxicity control for chromothriptic childhood tumor combination screen (AID 1671460); conditions: Human astrocytes, viability inhibition, drug combinations, at 0.5 µM, stronger effect = higher value;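 further: cells exposed to compounds for 96 hours before viability readout; 0% = vehicle and 100% = killing control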
[17] = BT084 cell growth, single and combined drugs, ICGC_MB145, cisplatin and BGB IC40 combos (AID 1671461); conditions: BT084 medulloblastoma cells, drug combinations, stronger effect = higher value;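 further: cells exposed to drugs for 96 hours; 0% = vehicle DMSO and 100% = high DMSO full killing control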
[18] = RCMB18 cell growth, single agent and combined, cisplatin and BGB IC40 combos (AID 1671462); conditions: RCMB18 medulloblastoma cells, stronger effect = higher value;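 further: cells exposed to compound for four days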
[19] = CRL1545 cell growth, single agent and combined, cisplatin and BGB IC20 combos (AID 1671464); conditions: CRL1545 osteosarcoma cells, stronger effect = higher value;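 further: cells exposed to compound for 96 hours before readout; 0% = vehicle DMSO and 100% = high DMSO killing control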
[20] = measured here: combination with cisplatin, at 0.5 µM
[21] = measured here: combination with cisplatin, at 5 µM

CCN(CC)C(=O)c1ccc(O)c(OC)c1
fluorescence slope change [1]: 53.1% (active) | luciferase signal [2]: 52 AU (inactive) | z-score [3]: 0.21 (inactive)

Cc1cc(=O)oc2cc(O)ccc12
outcome [4]: inactive | outcome [5]: inactive | outcome [6]: inactive | outcome [7]: inactive | outcome [8]: inactive

OC(CCN1CCCCC1)(c1ccccc1)C1CC2C=CC1C2 (stereo unspecified)
fluorescence slope change [1]: 23% (inactive) | outcome [4]: inactive | outcome [5]: inactive | outcome [6]: inactive | outcome [7]: inactive | outcome [8]: inactive | outcome [9]: inactive | luciferase signal [2]: 60 AU (inactive) | z-score [3]: -0.86 (inactive)

C[C@H]1[C@H](NC(=O)/C(=N/OC(C)(C)C(=O)O)c2csc(N)n2)C(=O)N1S(=O)(=O)O (stereo in doubt)
outcome [4]: inactive | outcome [5]: inactive | outcome [7]: inactive

CN1CCN(c2c(F)cc3c(=O)c(C(=O)O)cn4c3c2OCN4C)CC1
outcome [4]: inactive | outcome [5]: inactive | outcome [7]: inactive | inhibition ([10]; at 0.5 µM): -24.2% (inactive) | inhibition ([10]; measured here: combination with BGB IC40, at 0.05 µM): -29.1% | inhibition [10, 20]: -7.67% | inhibition [10, 21]: 23.6% | inhibition ([11]; at 0.5 µM): -52.3% (inactive) | inhibition ([11]; measured here: combination with BGB at IC20, at 0.5 µM): -51% | inhibition ([11]; measured here: combination with cisplatin at IC20, at 0.5 µM): -59.8% | inhibition ([12]; at 0.5 µM): -2.64% (inactive) | inhibition ([12]; measured here: combo with BGB at IC20, at 0.5 µM): 4.92% | inhibition ([12]; measured here: combo with cisplatin at IC20, at 0.5 µM): 0.073% | inhibition ([13]; at 0.5 µM): -1.17% (inactive) | inhibition ([13]; measured here: inhibition with BGB combination, at 0.05 µM): -15.9% | inhibition ([13]; measured here: inhibition with cisplatin combination, at 0.05 µM): 9.55% | inhibition ([14]; at 0.5 µM): -13.7% (inactive) | inhibition [14, 20]: -20.3% | inhibition [14, 21]: -60.6% | inhibition ([15]; BGB combination, concentration series, at 5 µM): 1.13% | inhibition ([15]; at 0.5 µM): 0.06% (inactive) | inhibition ([15]; cisplatin combination, concentration series, at 5 µM): 8.22% | inhibition [16]: 6.55% (inactive) | inhibition ([16]; measured here: combo with BGB IC20): 4.16% | inhibition ([16]; measured here: combo with cisplatin IC20): 12.5% | inhibition ([17]; at 0.5 µM): -6.03% (inactive) | inhibition ([17]; cisplatin combination, at 0.5 µM): -9.98% | inhibition ([17]; cisplatin combination, at 5 µM): 4.69% | inhibition ([17]; measured here: BGB IC40 combination 0.05 uM, at 0.05 µM): 6.42% | inhibition ([17]; single agent, at 5 µM): -5.93% | inhibition ([18]; at 0.5 µM): -12.6% (inactive) | inhibition ([18]; cisplatin combo, at 5 µM): -14.3% | inhibition ([18]; measured here: BGB IC40 combination, at 0.05 µM): -20.1% | inhibition [18, 20]: -5.19% | inhibition ([18]; single agent, at 5 µM): -1.41% | inhibition ([19]; at 0.5 µM): -1.5% (inactive) | inhibition ([19]; measured here: with BGB IC20 combination, at 0.5 µM): -0.247% | inhibition ([19]; measured here: with cisplatin IC20 combination, at 0.5 µM): -4.44% | inhibition ([19]; single agent, at 0.05 µM): -8.36% | inhibition ([19]; single agent, at 5 µM): 2.43%

Clc1ccc(Cn2c(CN3CCCC3)nc3ccccc32)cc1
fluorescence slope change [1]: 82.8% (active) | outcome [8]: inactive | outcome [9]: inactive | luciferase signal [2]: 56 AU (inactive) | z-score [3]: -1.35 (inactive)

Clc1ccc(C(Cn2ccnc2)OCc2ccsc2Cl)c(Cl)c1 (stereo unspecified)
outcome [4]: inactive | luciferase signal [2]: 72 AU (inactive) | z-score [3]: -1.6 (inactive)

O=C(Nc1ccccc1)OCC(CN1CCCCC1)OC(=O)Nc1ccccc1 (stereo unspecified)
fluorescence slope change [1]: 147% (active)

CCOc1nc2cccc(C(=O)O)c2n1Cc1ccc(-c2ccccc2-c2nn[nH]n2)cc1
z-score [3]: 0.64 (inactive)

CCCCOC(=O)c1ccc(O)cc1
luciferase signal [2]: 88 AU (inactive)

CC1CCc2c(N3CCC(O)CC3)c(F)cc3c(=O)c(C(=O)O)cn1c23 (stereo unspecified)
z-score [3]: 1.2 (inactive)

CCCCOc1cc(C(=O)OCCN(CC)CC)ccc1N
z-score [3]: 0.26 (inactive)

O=C(Oc1ccccc1C(=O)O)c1ccccc1O
luciferase signal [2]: 64 AU (inactive)

Cc1ncc(CO)c(CO)c1O
luciferase signal [2]: 160 AU (inactive)

O=C(N/N=C/c1ccc([N+](=O)[O-])o1)c1ccc(O)cc1
fluorescence slope change [1]: -24% (inactive)
